Records with an inconclusive call do not appear. Values without a mark were called inactive. Active and inactive are the calls of the source. Calls follow the shape of the dose curve; as a rule, active = well fitted curve in the direction sought with a large enough effect in the repeat runs; inconclusive = weak or mixed curves; inactive = no such curve, though single readings can be large; an effect the other way counts as inactive or inconclusive.
test: qHTS RealTime-Glo MT Cell Viability Assay in HepG2 cells - 40 hour (AID 1224870); conditions: RealTime-Glo luminescence; series mostly up to 76.8 µM; activity change, negative = cytotoxic: at the top concentration; also: nearly all actives have a fitted effect of over 50% in size
In short: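 HepG2 cells mixed with RealTime-Glo MT reagents (NanoLuc plus cell-permeant prosubstrate) were seeded at 600 cells/well, incubated 5 h at 37 C/5% CO2, then pinned with compounds in DMSO; nonlytic luminescence tracked viability during 40 h treatment.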
% is scaled to controls: 0 for no effect and ±100 for the full control effect; potency is read from the fitted curve at half-maximal effect.

SMILES | Potency | activity change, negative = cytotoxic
O=C(CCN1CCC(c2ccccc2)C1)c1ccc2c(c1)OCCO2 (configuration not stated) | 21.3 µM (active) | –
CCN(CC)c1ccc2c(c1)Oc1cc(N(CC)CC)ccc1C21OC(=O)c2ccccc21 | – | -8.98% [at 35.3 µM]
CC/C=C\C/C=C\C/C=C\CCCCCCCC(=O)OC | – | 12.9%
N#Cc1nc(Cl)c(Cl)c(Cl)c1Cl | 17.4 µM (active) | –
CC(C)(C)c1ccc(OC2CCCCC2O)cc1 (configuration not stated) | – | 9.44%
CN[C@H]1CC[C@@H](c2ccc(Cl)c(Cl)c2)c2ccc(S(N)(=O)=O)cc21 | 21.9 µM (active) | –
C=CC(C)(C)O | – | 3.17%
S=C1NC=NC2N=CNC12 (configuration not stated) | – | -4.75%
CCSCC | – | 0.19%
Cc1cc(C)c(O)c(C(C)(C)C)c1 | – | 24.4%
CC(=O)CC(N)=O | – | -5.09%
CC(C)=NNC(N)=S | – | -0.281%
O=C(O)CN(CCCN(CC(=O)O)CC(=O)O)CC(=O)O | – | 22.2% [at 15.8 µM]
CCOC=C(C(=O)OCC)C(=O)OCC | – | -13.1%
COc1cccc(-c2ccc(/C=C\CN3CCCCCC3)cc2Cl)c1 | 43.4 µM (active) | –
Nc1cc([N+](=O)[O-])cc(Cl)c1O | – | -2.51%

SMILES | Potency | activity change, negative = cytotoxic
CC1(C)[C@H]2CC[C@]1(C)C(=O)C2 | – | -6.5%
O[Si](c1ccccc1)(c1ccccc1)c1ccccc1 | – | 1.48%
CCC(O)CO (configuration not stated) | – | -0.291%
Oc1cccc2c(O)cccc12 | – | 8.59%
c1ccc2cc3c4ccccc4c4ccccc4c3cc2c1 | – | 0.468%
Cn1ccnc1 | – | -1.08%
Cc1cccc(C)c1C | – | 4.6%
NC(=O)c1ccccc1Cl | – | 26.4%
C/C=C/C(=O)C1=C(C)C=CCC1(C)C | – | -0.579%
O=C1C=CC(=O)N1c1cccc(N2C(=O)C=CC2=O)c1 | 17.4 µM (active) | –
CCC1(C)C(=O)N(Cl)C(=O)N1Cl (configuration not stated) | – | -11.6%
CCCCCCCCCCCCS(=O)(=O)Cl | – | 12.8% [at 15.8 µM]
CCOc1nc(F)cc2nc(S(=O)(=O)Nc3c(Cl)cccc3C(=O)OC)nn12 | – | -3.86%
CC(C)c1ccc2sc3ccccc3c(=O)c2c1 | – | -8.97%
COc1cc([C@@H]2c3cc4c(cc3[C@@H](O[C@@H]3O[C@@H]5CO[C@@H](C)O[C@H]5[C@H](O)[C@H]3O)[C@H]3COC(=O)[C@H]23)OCO4)cc(OC)c1O | – | -24.5%

test: A CellTox Green Cytotoxicity Assay to monitor cytotoxicity in HEK293 cells - 40 hour (AID 1224871); conditions: CellTox Green fluorescence; series mostly up to 76.8 µM; cytotoxicity increase: at the top concentration; also: nearly all actives have a fitted effect of over 45% in size
In short: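 Tox21 screen in HEK293: membrane-impermeant cyanine dye fluoresces on binding dead-cell DNA; compound pinned 5 h post-seeding, plates held at 37 C, signal read repeatedly through 40 h.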

SMILES | Potency | cytotoxicity increase
COc1cc(/C=C/C(=O)CC(=O)/C=C/c2ccc(O)c(OC)c2)ccc1O | 24.7 µM (active) | –
CCN(CC)c1ccc2c(c1)Oc1cc(N(CC)CC)ccc1C21OC(=O)c2ccccc21 | 16.9 µM (active) | –
O=[N+]([O-])c1ccc(CO)cc1 | – | 2.55%
N#Cc1nc(Cl)c(Cl)c(Cl)c1Cl | 1.55 µM (active) | –
O=C1OC(O)C(C(Cl)Cl)=C1Cl (configuration not stated) | – | 2.62%
CC(C)(C)c1ccc(OC2CCCCC2O)cc1 (configuration not stated) | 49 µM (active) | –
CN[C@H]1CC[C@@H](c2ccc(Cl)c(Cl)c2)c2ccc(S(N)(=O)=O)cc21 | 27.5 µM (active) | –
C=CC(C)(C)O | – | -13.7%
CCSCC | – | -12.3%
Cc1cc(C)c(O)c(C(C)(C)C)c1 | 34.7 µM (active) | –
CC(=O)CC(N)=O | – | -13.9%
CC(C)=NNC(N)=S | – | -5.36%
O=C(O)CN(CCCN(CC(=O)O)CC(=O)O)CC(=O)O | – | 0.268% [at 15.8 µM]
CCOC=C(C(=O)OCC)C(=O)OCC | – | -0.58%
Nc1cc([N+](=O)[O-])cc(Cl)c1O | – | -4.86%
CC1(C)[C@H]2CC[C@]1(C)C(=O)C2 | – | 1.5%
O[Si](c1ccccc1)(c1ccccc1)c1ccccc1 | – | 4.33%
Oc1cccc2c(O)cccc12 | – | -0.523%
Cn1ccnc1 | – | -11.2%
NC(=O)c1ccccc1Cl | – | -3.26%
C/C=C/C(=O)C1=C(C)C=CCC1(C)C | – | 2.33%
CCC1(C)C(=O)N(Cl)C(=O)N1Cl (configuration not stated) | – | 9.01%
CCCCCCCCCCCCS(=O)(=O)Cl | – | -2.77% [at 15.8 µM]
CCOc1nc(F)cc2nc(S(=O)(=O)Nc3c(Cl)cccc3C(=O)OC)nn12 | – | -3.89%
CC(C)c1ccc2sc3ccccc3c(=O)c2c1 | – | -9.81%
COc1cc([C@@H]2c3cc4c(cc3[C@@H](O[C@@H]3O[C@@H]5CO[C@@H](C)O[C@H]5[C@H](O)[C@H]3O)[C@H]3COC(=O)[C@H]23)OCO4)cc(OC)c1O | – | 26.4%

Source: PubChem BioAssay (Tox21)
